Test results reported in the supplement of paper PMC6555819.

What was measured:
Test in all cases: PBM binding z-score (relative to random genomic background probes); higher = stronger binding; sequences stand for … in GC…GCGATTGACAGCGTAGAATGAAGG
[1] = tested on: FXR:RXRa (NR concentration 270 nM, RXRa partner concentration 90 nM)
In short: (§1)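 Regression normalization was applied to scanned fluorescence from custom Agilent 4×180K protein-binding microarrays. Before scanning, arrays were incubated 1 h with ligand-free nuclear receptor dimers, and binding was detected with antibodies against each partner (one per run). Binding z-scores use the random background probes as reference.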

[2] = tested on: LXRa:RXRa (NR concentration 270 nM, RXRa partner concentration 90 nM)
In short: as §1

[3] = tested on: LXRa homodimer (NR concentration 270 nM)
In short: as §1

[4] = tested on: LXRb:RXRa (NR concentration 270 nM, RXRa partner concentration 90 nM)
In short: as §1

[5] = tested on: LXRb homodimer (NR concentration 270 nM)
In short: as §1

[6] = tested on: PPARa:RXRa (NR concentration 270 nM, RXRa partner concentration 90 nM)
In short: as §1

[7] = tested on: PPARg:RXRa (NR concentration 180 nM, RXRa partner concentration 90 nM)
In short: as §1

[8] = tested on: PPARg:RXRa 270nM:90nM, anti-RXR (NR concentration 270 nM, RXRa partner concentration 90 nM)
In short: as §1

[9] = tested on: PPARg:RXRa 30nM:10nM, anti-RXR (NR concentration 30 nM, RXRa partner concentration 10 nM)
In short: as §1

[10] = tested on: PPARg:RXRa 90nM:30nM, anti-RXR (NR concentration 90 nM, RXRa partner concentration 30 nM)
In short: as §1

[11] = tested on: PPARg:RXRa DBDmut IVT, anti-RXR (DBD mutation: RXRa K156A/R161A, NR concentration 270 nM, RXRa partner concentration 90 nM)
In short: as §1

[12] = tested on: PPARg:RXRa IVT, anti-PPARg (NR concentration 270 nM, RXRa partner concentration 90 nM)
In short: as §1

[13] = tested on: PPARg DBDmut:RXRa IVT, anti-PPARg (DBD mutation: PPARg1 K132A/R137A, NR concentration 270 nM, RXRa partner concentration 90 nM)
In short: as §1

[14] = tested on: PPARg DBDmut IVT, anti-PPARg (DBD mutation: PPARg1 K132A/R137A, NR concentration 270 nM)
In short: as §1

[15] = tested on: PPARg homodimer (NR concentration 180 nM)
In short: as §1

[16] = tested on: PXR:RXRa (NR concentration 270 nM, RXRa partner concentration 90 nM)
In short: as §1

[17] = tested on: PXR homodimer (NR concentration 270 nM)
In short: as §1

[18] = tested on: RARa:RXR (NR concentration 270 nM, RXRa partner concentration 90 nM)
In short: as §1

[19] = tested on: RARa homodimer (NR concentration 270 nM)
In short: as §1

[20] = tested on: RARb:RXRa (NR concentration 270 nM, RXRa partner concentration 90 nM)
In short: as §1

Sequence | PBM binding z-score [1] | PBM binding z-score [2] | PBM binding z-score [3] | PBM binding z-score [4] | PBM binding z-score [5] | PBM binding z-score [6] | PBM binding z-score [7] | PBM binding z-score [8] | PBM binding z-score [9] | PBM binding z-score [10] | PBM binding z-score [11] | PBM binding z-score [12] | PBM binding z-score [13] | PBM binding z-score [14] | PBM binding z-score [15] | PBM binding z-score [16] | PBM binding z-score [17] | PBM binding z-score [18] | PBM binding z-score [19] | PBM binding z-score [20]
GGAACGAGGGCATTCGAGTTGATAGAATGGCGAT | 1.44 | 1.37 | -0.262 | 0.195 | -0.719 | 1.27 | 0.965 | 0.758 | 0.0506 | 0.303 | 2.73 | 1.93 | -0.165 | -0.814 | -0.265 | 3.87 | 1.31 | 0.709 | -0.629 | 1.69
GCGACTGGGCCATCAGCAGGTTACCATAACTTAA | -0.78 | -0.767 | -0.789 | -0.559 | -1.23 | 0.242 | 0.386 | -0.176 | -0.886 | -0.265 | 2.78 | 2.04 | -0.993 | -1.45 | -0.551 | -0.569 | -0.71 | -0.295 | -0.835 | 0.195
GTTCGGAGGACAAGGTCAGAGCTTTGTCCGTAGA | 1.57 | 1.48 | -0.204 | 0.904 | -0.834 | 2.16 | 0.427 | 1.29 | -0.266 | 0.514 | -0.0952 | 0.927 | -0.706 | -1.19 | 1.25 | 1.67 | -0.41 | 2.17 | -0.913 | 3.13
ACAGACAGGTGATGAAGCTAACTCAGGCTATCAT | -0.132 | -0.408 | -0.326 | -0.472 | -0.446 | -0.116 | 0.522 | -0.13 | -0.153 | -0.11 | -0.036 | -0.28 | 0.338 | 0.232 | 0.0494 | -0.231 | 0.283 | 0.275 | -0.315 | -0.112
ATCTCTAGGTAAAGATAGTTCAGAGAATGCAAAT | 0.206 | 3.56 | 0.259 | 0.69 | 0.411 | 0.663 | 0.843 | 0.494 | 0.309 | 0.609 | 1.37 | 1.42 | 0.582 | 1.54 | 0.983 | 0.864 | 0.342 | 0.707 | 0.924 | 0.573
CCGACTGGGCCATAAGGTTACCATAAGCCAGCCC | 0.273 | 1.84 | -0.402 | 0.636 | -0.941 | 1.4 | 1.57 | 2.48 | 0.644 | 2.05 | 1.93 | 2.16 | -0.459 | -1.39 | 0.396 | 0.04 | -0.806 | 1.15 | -0.622 | 1.06
ATATGTAGGATACATCCGGGTCATTCAGGCTATG | 1.21 | 1.31 | 0.653 | 1.61 | 0.399 | 2.9 | 2.14 | 1.77 | 0.797 | 1.28 | 3.21 | 3.86 | 1.63 | 1.37 | 1.25 | 2.39 | 1.38 | 2.42 | 0.161 | 1.2
TCTAGTTGGTCACGGTGGTCACACACGACGGGTA | -0.0806 | 0.249 | -0.00168 | 0.395 | 0.0154 | 1 | 1.15 | 2.15 | 3.17 | 2.47 | 2.21 | 3.35 | 1.54 | 0.923 | 0.94 | 0.537 | -0.191 | 0.741 | -0.155 | 1.93
TCTTGTAGATCAACAGGAAGTTAAGAAAGATCGA | 0.112 | 0.0523 | -0.395 | -0.15 | -0.422 | 0.364 | 0.0673 | 1.13 | 2.73 | 1.58 | 1.64 | 0.249 | 0.464 | 0.377 | -0.378 | -0.183 | -0.761 | -0.00111 | 0.174 | -0.318
CCTGGCAGGCCAATCTGGGTCACTCAAGGCTTGA | 0.937 | 0.927 | -0.703 | 0.276 | -1.26 | 2.69 | 1.37 | 2.06 | -0.284 | 1.22 | 3.55 | 4.78 | -0.588 | -0.975 | 0.0231 | 0.725 | -0.786 | 1.11 | -1.09 | 1.64
CGAACTAGGTCATTGACAGGACAGTCAATAGTAA | 4.28 | 3.15 | 0.489 | 2.19 | 0.17 | 4.74 | 7.38 | 6.08 | 3.32 | 5.75 | 7.74 | 8.19 | 3.76 | 2.34 | 1.94 | 1.66 | 0.135 | 2.34 | 0.378 | 3.51
ACTAGTTGGTCAGCTGAGGTCATACACAATTCGG | 3.84 | 3.45 | 3.44 | 3.54 | 1.09 | 3.52 | 1.43 | 1.72 | 0.448 | 1.14 | 1.47 | 2.35 | 1.46 | 1.13 | 3.38 | 5.65 | 3.46 | 4.45 | 0.98 | 3.15
TCTGCTAGGTCAACGATGGGCAGCTAATCTGCTA | 3.19 | 2.29 | -0.252 | 1.2 | -0.397 | 2.94 | 2.47 | 3.01 | 1.85 | 2.49 | 4.14 | 4 | 1.49 | -0.401 | 0.59 | 0.836 | -1.21 | 1.73 | -1.18 | 4.19
TAGCCTAGGTCATTCAGGGGCCAGGATAGAAAGC | 4.96 | 3.81 | 0.311 | 2.77 | 0.864 | 3.69 | 2.2 | 2.42 | 0.232 | 1.26 | 1.12 | 2.85 | 0.258 | -0.519 | 1.31 | 2.26 | -0.068 | 3.5 | -0.579 | 3.97
